These results are taken from PubChem BioAssay.

The target of assay [1] is Cell division control protein 42 homolog (Homo sapiens) (UniProt P60953). The assay can be described thus: activated mutant Cdc42 GTP-binding inhibitors, dose response, biochemical, multiplex bead flow cytometry, Bodipy-FL-GTP (AID 1333;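 active = fitted half-maximal concentration within the tested dose range, moderate curve steepness, a statistically real signal drop, and little compound fluorescence or tag-binding interference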). A general note: Flow cytometry measures light scatter and fluorescence of single cells or particles in a stream.
Sequence of Cell division control protein 42 homolog (Homo sapiens) (P60953 whole entry, looked up): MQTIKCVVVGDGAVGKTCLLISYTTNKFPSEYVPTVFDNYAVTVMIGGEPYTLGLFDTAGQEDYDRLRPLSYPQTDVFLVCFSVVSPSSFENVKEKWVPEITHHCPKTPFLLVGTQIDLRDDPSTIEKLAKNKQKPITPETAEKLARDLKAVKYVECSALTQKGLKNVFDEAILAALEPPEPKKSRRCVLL
Assay [2] has the same target. The assay can be described thus: wildtype Cdc42 GTP-binding inhibitors, dose response, biochemical, multiplex bead flow cytometry, Bodipy-FL-GTP (AID 1334;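 active = fitted half-maximal concentration within the tested range, moderate curve steepness, significant signal drop, and little compound fluorescence or bead-linkage interference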). The following applies: bead-based flow cytometry, Bodipy-FL-GTP binding to GST-Cdc42; at 100 µM (top of the series) unless noted.
Assay [3] addresses GTPase HRas (Homo sapiens) (UniProt P01112). In words: inhibitors of GTP binding to wildtype Ras, dose response, biochemical, multiplex bead flow cytometry (AID 1335;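 active = fitted half-maximal concentration within 10 nM to 100 µM, steepness 0.5 to 2, significant signal drop, low assay interference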). The following applies: bead-based flow cytometry, Bodipy-GTP binding to GST-Ras; at 100 µM (top of the series) unless noted.
Assay [4] relates to Ras-related protein Rab-7a (dog), GTP binding. In words: Rab7 GTP binding inhibitors, potency, dose response, biochemical, wildtype, multiplex bead flow cytometry (AID 1336).
In assay [5] the target is Ras-related C3 botulinum toxin substrate 1 (Homo sapiens) (UniProt P63000). In words: wildtype Rac1 GTP binding inhibitors, dose response, biochemical, multiplex bead flow cytometry (AID 1340;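 active = dose curve with midpoint inside tested range, moderate steepness, plateau gap beyond fit error, low compound glow and bead-link interference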). To be noted: GST-Rac1 beads, Bodipy-FL-GTP binding; at 100 µM (top of the series) unless noted.
Assay [6] deals with GTPase HRas (Homo sapiens) (UniProt P01112). In words: activated Ras mutant GTP binding inhibitors, dose response, biochemical, multiplex bead flow cytometry (AID 1341;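 active = dose-response curve with midpoint inside the tested range, moderate steepness, significant amplitude and little compound fluorescence or bead-attachment interference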;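 also: GST-tagged constitutively activated Ras mutant immobilized on beads and multiplexed with other GTPases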).
Sequence of GTPase HRas (Homo sapiens) (P01112 whole entry, looked up): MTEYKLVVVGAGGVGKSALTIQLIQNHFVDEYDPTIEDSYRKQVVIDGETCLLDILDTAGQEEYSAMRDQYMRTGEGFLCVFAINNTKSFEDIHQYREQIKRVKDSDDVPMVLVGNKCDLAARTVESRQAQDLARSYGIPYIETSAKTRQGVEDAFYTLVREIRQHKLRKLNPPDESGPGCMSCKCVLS

For part of these data: Measured potencies and affinities stand elsewhere. Active and inactive are the calls of the source. Unless noted, no rule for the calls is given here.

On to `CCc1ccc(OCc2ccc(C(=O)O)o2)cc1`, for which the compound was called inactive in assay [1], in assay [4] and in assay [6]. Besides, the fluorescence, percent of control (lower = inhibition) in assay [2] is 60.7%. Moreover, the GTP binding, percent of control in assay [3] was 90.3%. Also, the GTP binding signal, raw median fluorescence (lower = inhibition) (MCF (arbitrary fluorescence units)) in assay [5] came to 35.2.

`O=C(O)c1cc(Sc2ccc(F)cc2)nc2ccccc12`: the compound was classed as inactive in assay [1], in assay [4] and in assay [6]. For the same compound, the fluorescence, percent of control (lower = inhibition) in assay [2] came to 59.8%. Besides, the GTP binding, percent of control in assay [3] was determined as 86%. The GTP binding signal, raw median fluorescence (lower = inhibition) (MCF (arbitrary fluorescence units)) in assay [5] came out at 30.2.

`Cc1ccc(CS(=O)(=O)c2ccccc2-c2nnc(-c3ccc(Cl)cc3)o2)cc1`: the outcome in assay [1], in assay [4] and in assay [6] was inactive. Besides, in assay [2], the fluorescence, percent of control (lower = inhibition) was 88.2%. In assay [3], this compound displayed a GTP binding, percent of control of 156%. This compound registered a GTP binding signal, raw median fluorescence (lower = inhibition) (MCF (arbitrary fluorescence units)) in assay [5] of 181.

With `Cc1nc(-c2cnn(-c3ccccc3)c2)c2cc(C)oc2n1`, the outcome in assay [1], in assay [4] and in assay [6] was inactive. In addition, the fluorescence, percent of control (lower = inhibition) in assay [2] worked out at 61.7%. In assay [3], the GTP binding, percent of control amounted to 140%. In assay [5], this compound displayed a GTP binding signal, raw median fluorescence (lower = inhibition) (MCF (arbitrary fluorescence units)) of 140.

As for `COc1ccc(/C=N/NC(=O)CSc2n[nH]c(=O)[nH]c2=O)cc1`, the result in assay [1], in assay [4] and in assay [6] was inactive. For the same compound, the fluorescence, percent of control (lower = inhibition) in assay [2] is 53.1%. In assay [3], this compound showed a GTP binding, percent of control of 69.6%. The GTP binding signal, raw median fluorescence (lower = inhibition) (MCF (arbitrary fluorescence units)) in assay [5] was 0.

As to `CCCN1C(=O)/C(=C\C=C2\N(CC)c3ccccc3C2(C)C)SC1=S`, the compound was called inactive in assay [1], in assay [4] and in assay [6]. The fluorescence, percent of control (lower = inhibition) in assay [2] turned out to be 104%. For the same compound, the GTP binding, percent of control in assay [3] was found to be 140%. Also, the GTP binding signal, raw median fluorescence (lower = inhibition) (MCF (arbitrary fluorescence units)) in assay [5] worked out at 307.

On to `Cc1nc(-c2ccccc2)sc1C(=O)NN`, for which the compound was classed as inactive in assay [1], in assay [4] and in assay [6]. Also, the fluorescence, percent of control (lower = inhibition) in assay [2] amounted to 39.4%. Further, the GTP binding, percent of control in assay [3] turned out to be 82.3%. The compound further came in with a GTP binding signal, raw median fluorescence (lower = inhibition) (MCF (arbitrary fluorescence units)) in assay [5] of 248.

`Cc1ccc(C(=O)O)c(OCc2ccccc2C)c1`: the result in assay [1], in assay [4] and in assay [6] was inactive. For the same compound, the fluorescence, percent of control (lower = inhibition) in assay [2] was determined as 62.4%. The same compound registered a GTP binding, percent of control in assay [3] of 208%. For the same compound, the GTP binding signal, raw median fluorescence (lower = inhibition) (MCF (arbitrary fluorescence units)) in assay [5] was 59.3.

On to `O=C(O)c1ccc(CSCc2ccccc2Cl)o1`, for which the outcome in assay [1], in assay [4] and in assay [6] was inactive. In assay [2], the fluorescence, percent of control (lower = inhibition) worked out at 57.8%. The GTP binding, percent of control in assay [3] was 79.8%. Also, in assay [5], the GTP binding signal, raw median fluorescence (lower = inhibition) (MCF (arbitrary fluorescence units)) was 30.2.

`O=S1(=O)N=C(N(CCO)/N=C/c2ccccc2)c2ccccc21`: the call in assay [1], in assay [4] and in assay [6] was inactive. Moreover, the fluorescence, percent of control (lower = inhibition) in assay [2] amounted to 31.3%. This compound also displayed a GTP binding, percent of control in assay [3] of 63.2%. Besides, the GTP binding signal, raw median fluorescence (lower = inhibition) (MCF (arbitrary fluorescence units)) in assay [5] was 139.

Regarding `CC(C)NC(=O)C12CC3CC(C1)CC(n1cnc(Cl)n1)(C3)C2`, the outcome in assay [1], in assay [4] and in assay [6] was inactive. The fluorescence, percent of control (lower = inhibition) in assay [2] turned out to be 41.5%. For the same compound, the GTP binding, percent of control in assay [3] is 89.6%. Besides, in assay [5], the GTP binding signal, raw median fluorescence (lower = inhibition) (MCF (arbitrary fluorescence units)) was 319.

For the compound `O=C(Oc1cccc(O)c1)C1CCCCC1`, the result in assay [1], in assay [4] and in assay [6] was inactive. Further, the fluorescence, percent of control (lower = inhibition) in assay [2] stood at 36.8%. This compound also gave a GTP binding, percent of control in assay [3] of 81.6%. For the same compound, the GTP binding signal, raw median fluorescence (lower = inhibition) (MCF (arbitrary fluorescence units)) in assay [5] came to 296.

With `Nc1c(S(=O)(=O)c2cccs2)c2nc3ccccc3nc2n1/N=C/c1cccc(O)c1`, the compound was called inactive in assay [1], in assay [4] and in assay [6]. Also, in assay [2], the fluorescence, percent of control (lower = inhibition) is 30.6%. In assay [3], the GTP binding, percent of control was determined as 77.3%. The compound further had a GTP binding signal, raw median fluorescence (lower = inhibition) (MCF (arbitrary fluorescence units)) in assay [5] of 101.

Consider `CCOC(=O)c1ccc(Nc2nc(C(=O)OCC)nc3ccccc23)cc1`, for which the outcome in assay [1], in assay [4] and in assay [6] was inactive. Moreover, in assay [2], the fluorescence, percent of control (lower = inhibition) came to 66.3%. Further, the GTP binding, percent of control in assay [3] worked out at 128%. This compound displayed a GTP binding signal, raw median fluorescence (lower = inhibition) (MCF (arbitrary fluorescence units)) in assay [5] of 159.

Turning to `COc1ccc(CC(C)N2CCN(Cc3ccccc3)CC2)c(OC)c1` (stereo not given), the compound was called inactive in assay [1], in assay [4] and in assay [6]. Besides, in assay [2], the fluorescence, percent of control (lower = inhibition) was 38.1%. This compound also returned a GTP binding, percent of control in assay [3] of 85.3%. In assay [5], this compound yielded a GTP binding signal, raw median fluorescence (lower = inhibition) (MCF (arbitrary fluorescence units)) of 272.
